Bioassay records deposited in PubChem by National Center for Advancing Translational Sciences (NCATS).
HCV inh – HCV inhibition. Huh7.5.1 HCVcc-Cre infection, luciferase reporter, 44 h. Potency, µM (titrated, usually from 41.8 µM), actives largely listed as inhibitors. 340,000 compounds, 3.4% hits; active means well fitted inhibition curve with a large enough effect; inconclusive means small, poorly fitted or top-dose-only effect, or another doubt; inactive means no such curve, though single readings can be large or run the other way
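Infectious HCV cell culture screen: compound-treated cells (1,000/well, pre-plated 4 h) are infected with HCVcc-Cre at roughly 0.5 moi and grown 44 h. Infection is quantified by luciferase signal after 15 min substrate incubation at room temperature.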
VACV mCherry inh – vaccinia inhibition (mCherry reporter); Vaccinia virus mCherry reporter infection, fluorescence; Potency, µM (series often up to 36.5 µM), hits mostly inhibitors; 310,000 compounds, 0.63% hits; AID 720579; calls by dose curve; tested in A549 cells; further: nearly all actives have a fitted effect of over 35% in size
HCMV inh – human cytomegalovirus inhibition. activity change, negative = inhibition, % at 57.5 µM. 410,000 compounds, 4.5% hits. HFF cells, HCMV-luciferase reporter, 72 h; hits give low values; in the data active means activity change below about -60%; inconclusive means no clear call, values can overlap the other calls; inactive means above about -39%
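Cell-based, HFFs, 1000 cells/well, 16 h 37C; cpds in DMSO + HCMV-luc, MOI 1 PFU/cell; 72 h 37C; OneGlo luminescence after 5 min RT; norm. to buffer vs Salinomycin 10uM.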
FMDV antiviral – foot and mouth disease virus antiviral activity | Potency, µM (series often up to 57.9 µM), hits mostly inhibitors | 410,000 compounds, 1.2% hits | AID 1159524 | FMDV antiviral cell-based qHTS; calls by dose curve; tested in HEK293T cells; further: read-out not given here; nearly all actives have a fitted effect of over 45% in size
Vaccinia Venus – vaccinia inhibition (Venus reporter). Vaccinia virus Venus reporter expression, fluorescence. Potency, µM (top dose mostly 36.5 µM), most hits filed as inhibitors. 330,000 compounds, 0.46% hits. AID 720580; calls by dose curve; tested in A549 cells; further: nearly all actives have a fitted effect of over 30% in size
Hits are given with their value; n = inactive; u = inconclusive; x = no result given; [ ] = remark or other dose. Compounds with a hit are over-represented: about 7.3% of the library has one in this group of screens.

SMILES	HCV inh	VACV mCherry inh	HCMV inh	FMDV antiviral	Vaccinia Venus
O=C(N/N=C/c1cccs1)c1cccc(S(=O)(=O)Nc2ccc(Cl)cc2)c1	n	u	-64.7	n	u
O=C(Cn1c(SCC(=O)Nc2ccc(F)cc2)nc2ccccc21)NCc1ccc(Cl)cc1	x	u	-74	n	n
CCOCCCn1c(SCC(=O)Nc2ccc(C)cc2)nc2ccccc2c1=O	x	n	u	n	n
Oc1ccc(N=Nc2ccccc2)o1	n	x	n	u	x
COc1cc2c(cc1OC)C(C)N(C(=O)c1cc3ccccc3o1)CC2 (stereo not drawn)	10µM	x	n	u	x
CCN(CC)CCCNC(=O)c1oc2c(c1C)-c1nn(Cc3ccc(Cl)cc3)cc1CC2	x	n	-96.6	n	n
O=C(/C=C\c1ccc(O)c(O)c1)O[C@@H](Cc1ccc(O)c(O)c1)C(=O)O	x	x	x	n	x
O=C(NCCc1ccccc1)C1CCN(S(=O)(=O)c2ccccc2)CC1	n	x	-104.0	n	x
Cc1cc(C)n2nc(C(=O)N/N=C/c3ccccc3Cl)nc2n1	n	n	n	n	n
COc1ccc(NC(=O)c2oc3ccccc3c2NC(=O)C2CCCCC2)c(OC)c1	x	n	n	n	n
CCc1nc2ccccc2c(C(=O)OCC(=O)Nc2ccc(NC(C)=O)cc2)c1C	u	x	u	32µM	x
COc1cccc(OCc2cc(C(=O)NCCN3CCCCC3CO)no2)c1 (stereo not drawn)	n	n	u	n	n
COC(=O)[C@@H]1[C@@H](CO)[C@@H]2Cn3c(cccc3=O)[C@H]1N2S(=O)(=O)c1cccc(C)c1	x	x	n	x	x
CCOc1ccccc1NC(=O)CSc1ncc2c(n1)-c1ccccc1N(CC)S2(=O)=O	x	n	n	n	n
CCN1CCN(c2ccc(S(=O)(=O)N3CCCCC3)cc2NC(=O)c2ccc([N+](=O)[O-])o2)CC1	3.5µM	4µM	n	n	10µM
O=C(CO/N=C/c1ccc(OC(F)F)cc1)NCc1cccs1	n	n	n	n	n
Cc1nn(S(=O)(=O)c2cccs2)c(C)c1Sc1ccc([N+](=O)[O-])cc1	10µM	u	-84	14µM	u
COc1ccc(NC(=O)CSc2nc3ccccc3c3nc4ccccc4n23)cc1	u	n	n	n	n
Cc1ccn(CCC(=O)NCC2Cc3cc(Cl)cc(-c4ccc5[nH]ccc5c4)c3O2)n1 (stereo not drawn)	x	n	x	n	n
Cc1ccc(C)c(N2CCN(CCCNC(=O)c3cnn(-c4cccc(Cl)c4)c3C3CCN(C(=O)OC(C)(C)C)CC3)CC2)c1	x	u	n	n	u
Cc1ccc(CCNc2ccc3ccccc3c2)cn1	n	n[1.46 µM]	-63	n	n
COc1ccc(-c2cc(N3CCCC3)n3ncnc3n2)cc1	13µM	u	-98	u	n
COc1cccc(C(c2sc3nc(-c4ccco4)nn3c2O)N2CCN(c3ccccc3F)CC2)c1 (stereo not drawn)	x	n	n	n	n
CCCCNC(=O)c1ccc(Cc2cn(C)c3ccccc23)nc1	x	x	n	x	x
O=C(c1ccc2c(c1)OCO2)N1CCC2(CC1)Oc1ccc(F)cc1C(=O)C21CC(c2ccc(Cl)cc2)=NO1 (stereo not drawn)	10µM	n	n	n	n
SMILES	HCV inh	VACV mCherry inh	HCMV inh	FMDV antiviral	Vaccinia Venus
Cc1ccc2nc(/C(C#N)=C\c3ccc(Oc4ccc([N+](=O)[O-])cn4)cc3)[nH]c2c1	u	n	n	n	n
CCCN1CCN(C(=S)Nc2ccccc2C(F)(F)F)CC1	u	n	-83	n	u
CC(=O)Nc1ccc(C(=O)N2CCCC(c3cc(C(=O)Nc4ccccc4)no3)C2)cc1 (stereo not drawn)	x	n	u	n	n
CCCCCCn1c(SCC(C)C)nc2c1c(=O)[nH]c(=O)n2C	u	x	n	u	n
O=C(CN1C(=O)c2ccccc2S1(=O)=O)Nc1ncc(Cl)cc1Cl	n	x	n	u	x
OC(c1ccccc1)C(NCCNCc1ccccc1)c1ccccc1 (stereo not drawn)	n	n	n	n	n
C/C(=N\NC(=O)c1ccc(F)cc1)c1ccccn1	2.5µM	u	-98	n	u
CC(=O)c1ccc(NC(=O)c2ccc(C)c(S(=O)(=O)N3CCOCC3)c2)cc1	n	n	n	u	n
CCN(CC)CC#CCC(O)(c1ccccc1)c1ccc(Br)cc1 (stereo not drawn)	10µM	x	-61.8	n	x
CCOc1cc(-c2noc(CCCC(N)=O)n2)cc(Br)c1OC	u	x	n	n	x
Cc1cccc(NC(=O)C2CCC(CNS(=O)(=O)c3ccc(Br)s3)CC2)c1 (stereo not drawn)	x	n	n	n	n
CN(C)CCNC(=O)/C(=C/c1ccc(-c2cccc([N+](=O)[O-])c2)o1)NC(=O)c1ccccc1	10µM	n	n	n	n
CC(Cc1ccccc1)NC(=O)/C=C/c1ccc([N+](=O)[O-])cc1 (stereo not drawn)	u	n	n	n	n
CN(C(=O)c1ccc(NC(=O)Cc2cccc(NC(=O)C3CCCN(C(=O)C4CC4)C3)c2)cc1)C1CC1 (stereo not drawn)	n	n	n	n	n
COc1cccc(/C=N\NC(=O)c2ccc(Cn3cc(Br)c([N+](=O)[O-])n3)o2)c1O	2.8µM	1.3µM	-81	n	u
COc1ccc(NC(=O)Nc2cn(CC(C)C)c(=O)c3ccccc23)c(OC)c1	x	n	-104.0	n	n
NC(COCc1ccccc1)c1csc(NC(=O)Nc2cccc(C(F)(F)F)c2)n1 (stereo not drawn)	x	n	-100	n	u
CN(CC(=O)Nc1ccc(Cl)c(C(F)(F)F)c1)C(=O)c1ccc(OCC2CCCO2)cc1 (stereo not drawn)	10µM	u	-73	u	u
CCOc1ccc(C(CC(=O)O)NC(=O)c2ccco2)cc1OC (stereo not drawn)	n	n[1.46 µM]	-100	n	n
CC(=O)O[C@@H]1C[C@@]2(C)C(c3ccoc3)C[C@H]3O[C@]32[C@]2(C)C(=O)C(O)=C3C(C)(C)C(=O)C=C[C@]3(C)C12 (stereo partly drawn)	x	x	x	25µM	x
COc1ccc(C(CCN2CCCC2)c2c(OC)cc(OC)c3c(-c4ccccc4)cc(=O)oc23)cc1 (stereo not drawn)	n	n	n	n	u
c1ccc2c(c1)[nH]c1c(N3CCN(C4CCCCC4)CC3)ncnc12	n	n	n	n	n
Cc1cc(C)cc(NC(=O)NCCn2nnc3cc(S(=O)(=O)N(C)C)ccc32)c1	x	n	n	n	n
O=c1onc(-c2ccc(Cl)cc2)n1Cc1ccc(F)cc1	n	n	n	n	n
Cc1cc(=O)[nH]c2nnc(-c3ccc(Cl)cc3)n12	n	n	n	n	n
SMILES	HCV inh	VACV mCherry inh	HCMV inh	FMDV antiviral	Vaccinia Venus
CN(c1ccc(OCC(=O)Nc2nc(-c3ccccc3)cs2)cc1)S(=O)(=O)c1ccc(F)cc1	10µM	u	n	u	n
N#C/C(=N\Nc1cccc([N+](=O)[O-])c1)C(=O)c1ccc(Br)cc1	10µM	1.8µM	-101	u	u
O=C(c1ccncc1)N1CCN(S(=O)(=O)c2ccc3ccccc3c2)CC1	u	x	n	u	x
Cc1ccc(S(=O)(=O)N2[C@@H](c3ccc(Br)cc3)C(C(=O)O)=CC[C@H]2c2cccs2)cc1	n	n	n	n	n
CCCC(=O)N(C)c1ccc(/C=C2\C=Cc3ccccc32)cc1	x	u	x	x	n
COC(=O)CCCn1c(C)cc(C(=O)CCl)c1C	u	u	n	28.2µM	u
Cc1ccc(NC(=O)c2cccs2)cc1[N+](=O)[O-]	7.9µM	n	n	n	n
COc1cccc(C2C3=C(N=c4s/c(=C\c5cccc(O)c5)c(=O)n42)c2ccccc2CC3)c1OC (stereo not drawn)	u	n	-95.5	n	u
CC(C)C(C)(C#N)NC(=O)CSc1ncnc2sc(-c3ccccc3)cc12 (stereo not drawn)	13µM	u	n	x	u
CCC1C(=O)NCCN1Cc1ccc2c(c1)CN(Cc1ccc(OC)cc1OC)CCO2 (stereo not drawn)	x	n	x	n	n
